Screens (PubChem)
FLuc counter = qHTS profiling assay for firefly luciferase inhibitor/activator using purifed enzyme and Km concentrations of substrates (counterscreen for miR-21 project); AID 588342, 2011; Potency, µM (top dose mostly 57.5 µM), for inactives: at the highest dose activity change, negative = inhibition, most hits filed as inhibitors; purified FLuc, Km substrates, luminescence inhibition; 6.9% of 360,000 active;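 note: plate controls were vehicle for no effect and reference inhibitor for full effect; nearly all actives have a fitted effect of over 55% in size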
Target sequence (P08659 whole entry, looked up): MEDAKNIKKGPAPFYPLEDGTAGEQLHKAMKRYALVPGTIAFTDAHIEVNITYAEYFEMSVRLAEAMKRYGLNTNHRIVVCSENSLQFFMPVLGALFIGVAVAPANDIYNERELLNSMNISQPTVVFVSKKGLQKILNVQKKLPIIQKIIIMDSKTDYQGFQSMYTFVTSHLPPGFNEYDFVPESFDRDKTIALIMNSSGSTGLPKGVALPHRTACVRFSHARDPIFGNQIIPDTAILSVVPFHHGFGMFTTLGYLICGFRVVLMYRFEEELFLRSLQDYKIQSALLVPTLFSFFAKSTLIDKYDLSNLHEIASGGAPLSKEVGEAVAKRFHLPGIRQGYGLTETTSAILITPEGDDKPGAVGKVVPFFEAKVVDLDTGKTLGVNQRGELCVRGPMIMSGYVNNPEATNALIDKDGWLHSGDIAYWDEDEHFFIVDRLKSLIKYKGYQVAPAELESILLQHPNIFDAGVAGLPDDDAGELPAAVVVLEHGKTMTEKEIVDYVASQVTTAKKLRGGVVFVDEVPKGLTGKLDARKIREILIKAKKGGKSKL
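Purified P. pyralis luciferase, 10 nM final, with Km-level 10 uM D-luciferin and 10 uM ATP in 50 mM Tris acetate pH 7.5, 10 mM Mg acetate, 0.01% Tween-20, 0.05% BSA; 6-point qHTS titration about 60 µM downward; luminescence read.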
NPC1 prom act = qHTS Assay for NPC1 Promoter Activators. Huh7 NPC1 promoter luciferase reporter, 24 h. Potency, µM (titrated, usually from 9.22 µM), for the others: at the top dose activation, hits mostly activators. 2.4% of 320,000 active; note: % of control where 0% means no effect; nearly all actives have a fitted effect of over 60% in size
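Huh7 cells stably carrying NPC1 promoter–luciferase, plated in Opti-MEM with 10% FBS for 2 h, were exposed to compound in DMSO for 24 h at 37 °C; luciferase reagent was added for 10 min and luminescence read.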
Rab9 prom act = qHTS Assay for Rab9 Promoter Activators | 2.8% of 320,000 active | AID 485297, 2010 | Potency, µM (titrated, usually from 9.22 µM), without a hit: at the top dose activation, negative = inhibition, actives largely listed as activators | Huh7 Rab9 promoter-luciferase reporter, luminescence, 24 h; note: % of control where 0% means no effect; nearly all actives have a fitted effect of over 60% in size
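Measured in stably transfected Huh7 cells bearing a Rab9 promoter–luciferase construct: 24 h compound treatment at 37 °C, followed by luminescence detection.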
ELG1 genotoxic = qHTS screen for small molecules that induce genotoxicity in human embryonic kidney (HEK293T) cells expressing luciferase-tagged ELG1 | HEK293T ELG1-luciferase reporter, luminescence, 16 h | Potency, µM (highest dose often 46 µM), without a hit: top-dose activity change, positive = activation, usual class: activators | 1.3% of 330,000 active; note: % of control where 0% means no effect; nearly all actives have a fitted effect of over 60% in size
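After overnight (16 hr) compound treatment at 37 °C, ELG1-luciferase HEK293T cells were lysed with ONE-Glo; luminescence quantified 30 min later at room temperature.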
SMN2 splice enh = qHTS Assay for Enhancers of SMN2 Splice Variant Expression. Potency, µM (doses to about 46.1 µM), for the others: top-dose activity change, positive = activation, usual class: activators. AID 1458, 2008. HEK293 SMN2-luciferase splicing reporter, luminescence, 30-36 h. 2.8% of 210,000 active; note: % of control where 0% means no effect; nearly all actives have a fitted effect of over 55% in size
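HEK293 cells carry an SMN2 minigene-luciferase reporter in which exon 7 inclusion puts luciferase in frame. Cells were seeded at 2000 cells/well, attached for 10-12 hours, then exposed to compounds for 30-36 hours at 37C before ONE-Glo luminescence.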
KinaseGlo FLuc = Counterscreen for Luciferase (Kinase-Glo TM) Inhibition. Potency, µM (highest dose often 38.3 µM), for inactives: at the top dose activity change, negative = inhibition, usual class: inhibitors. Kinase-Glo luciferase, ATP luminescence, 8 min. Luciferin 4-monooxygenase (Photuris pensylvanica), Q27757. AID 1379, 2008. 0.28% of 200,000 active; note: % is set by controls: 0 for no effect and ±100 for the full control effect; nearly all actives have a fitted effect of over 60% in size
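Inhibition of Kinase-Glo luciferase light generation was assessed at 10 uM ATP in pH 7.2 imidazole buffer, with luminescence measured after eight minutes at ambient temperature.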
* = called active by the depositor. The list is not random: actives were taken first. Their share in the collection is about 7.5%. Calls come from the whole dose curve; as a rule, active = well fitted curve in the direction sought with a large enough effect; inconclusive = small, poorly fitted or top-dose-only effect, or another doubt; inactive = no such curve, though single readings can be large; an effect the other way counts as inactive or inconclusive. Potency is the fitted concentration of half-maximal effect.

For Cn1c2ccsc2c2ncn(Cc3ccccc3F)c(=O)c21 the results were FLuc counter -4.3%, NPC1 prom act -0.5%, Rab9 prom act -3.4% and ELG1 genotoxic 5.4%.
`CC(=O)OCC(=O)[C@@]1(O)CCC2C3CCC4=CC(=O)C=CC4(C)C3C(O)C[C@]21C` (stereo not given in full) gave SMN2 splice enh 5.8% and KinaseGlo FLuc -5.8%.
Screening Cc1nn2c(=O)cc(COC(=O)COc3ccccc3C)nc2s1 returned FLuc counter 3.4%.
For CCCCN(CC)CCNC(=O)C1CCCN(c2ncnc3onc(C)c23)C1 (stereo not given) the results were FLuc counter -2.0%.
For CC1Sc2ccc(C(=O)Nc3ncccc3O)cc2NC1=O (stereo not given) the results were FLuc counter 7.57µM*, NPC1 prom act 1.26µM*, Rab9 prom act 0.891µM* and ELG1 genotoxic inconclusive.
O=C(Nc1sc2c(c1C(=O)NCc1ccco1)CCCC2)c1cc(=O)c2ccccc2o1 was read as FLuc counter -16.5% and SMN2 splice enh 15.2%.
C[C@H](NC(=O)[C@@H]1Cc2ccccc2CN1)C(=O)Nc1ccc2c(c1)OCCO2 was read as FLuc counter -6.1%, NPC1 prom act -1.1%, Rab9 prom act 6.5% and ELG1 genotoxic 8.5%.
For COc1ccc(CCNC(=O)c2ccc(Cn3c(=O)c4ccccc4n(CC(=O)C(C)(C)C)c3=O)cc2)cc1OC the results were FLuc counter 3.0% and SMN2 splice enh 3.2%.
Cc1ccc2c(c1)C(c1ccc(F)cc1)N(C(=O)COc1ccc(Cl)cc1Cl)CC(=O)N2 (stereo not given) was read as FLuc counter -1.3% and SMN2 splice enh -2.2%.
CC1CCCN(C(=O)CSc2nc3ccccc3o2)C1 (stereo not given) was read as FLuc counter 16.9µM*, NPC1 prom act 2.51µM*, Rab9 prom act 3.16µM*, ELG1 genotoxic inconclusive, SMN2 splice enh 19.0% and KinaseGlo FLuc -3.9%.
Cc1ccc(NC(=O)Cn2c(=O)n(Cc3ccc4c(c3)OCO4)c(=O)c3ccccc32)cc1 was read as FLuc counter 2.6% and SMN2 splice enh 3.6%.
`CC(C)CNC(=O)c1cc(-c2ccc3c(c2)OCO3)on1` gave FLuc counter 1.9µM*, NPC1 prom act 0.562µM*, Rab9 prom act 0.501µM* and ELG1 genotoxic inconclusive.
For Fc1ccc(-c2csc(Nc3ccccn3)n2)cc1 the results were FLuc counter 1.51µM*, NPC1 prom act 3.55µM*, Rab9 prom act 3.16µM* and ELG1 genotoxic 2.06µM*.
For COc1ccc(-c2nnc(-c3cc4c(ccc5ccccc54)oc3=O)o2)cc1 the results were FLuc counter 3.9%, NPC1 prom act -0.8%, Rab9 prom act 5.9%, ELG1 genotoxic 0.6%, SMN2 splice enh -14.6% and KinaseGlo FLuc -7.4%.
For COc1cc(/C=N/NC(=O)c2ccc(C)nc2)cc([N+](=O)[O-])c1O the results were FLuc counter 21.3µM*, NPC1 prom act -0.5%, Rab9 prom act 1.6%, ELG1 genotoxic -2.5%, SMN2 splice enh 2.3% and KinaseGlo FLuc -7.4%.
`CCNS(=O)(=O)c1ccc(CCC(=O)NCCC2=CCCCC2)cc1` gave FLuc counter -2.0%, NPC1 prom act -2.2%, Rab9 prom act -3.1%, ELG1 genotoxic 1.7%, SMN2 splice enh -6.1% and KinaseGlo FLuc -2.3%.
For O=C(NCC1CCCO1)c1sc(=S)n2c1[nH]c(=O)c1ccc(C(=O)N3CCCCC3)cc12 (stereo not given) the results were FLuc counter 21.3µM*, NPC1 prom act -4.7%, Rab9 prom act 1.0%, ELG1 genotoxic -1.7%, SMN2 splice enh 8.7% and KinaseGlo FLuc -1.1%.
COc1cc(/C=N/Nc2ccc(S(N)(=O)=O)cc2[N+](=O)[O-])cc(OC)c1O was read as FLuc counter inconclusive, NPC1 prom act 1.8%, Rab9 prom act -3.9% and ELG1 genotoxic 3.3%.
For CCOC(=O)CSC1=NC(=O)/C(=C/c2ccc(Br)cc2)S1 the results were FLuc counter 15.1µM*, NPC1 prom act -5.3%, Rab9 prom act -9.3% and ELG1 genotoxic inconclusive.
